Here are results for 40 compounds from PubChem BioAssay (NCATS).

Inconclusive results are not listed. A call without a number means that no potency is given here. Calls of active or inactive are those of the source. Calls follow the shape of the dose curve; as a rule, active = well fitted inhibition curve with a large enough effect; inconclusive = small, poorly fitted or top-dose-only effect; inactive = no such curve, though single readings can be large or run the other way.
Potency is read from the fitted curve at half-maximal effect.

The nature of this assay: BET inhibitor-based combinations targeting novel dependencies in MECOM-rearranged (r) AML: UCSD-AML1 cell line (AID 2202235). Also: nearly all actives have a fitted effect of over 40% in size. Conditions: UCSD-AML1 AML cells viability, CellTiter-Glo, 48 h; series mostly up to 46 µM. From the text: Ecotropic viral insertion site 1 (EVI1) is located on chromosome 3q26.2 as part of the MECOM (MDS and EVI1 complex) locus. Under normal hematopoiesis, EVI1 is a regulator of hematopoietic stem cell maintenance and self-renewal and EVI1 levels decrease as the cells differentiate. In approximately 5-10% of de novo acute myeloid leukemia (AML) EVI1 is aberrantly expressed, including Chromosomal inv(3)(q21;q26.2) or t(3;3)(q21;q26.2) alterations (MECOM-r) that account for about 50% of AML with EVI1 overexpression 31. AMLs with high levels of EVI1 have a poor prognosis and an overall survival time averaging between 10-14 months. EVI1 overexpression confers resistance in leukemia cells, highlighting the need to develop new targeted therapies for EVI1 overexpressing AMLs. Here, we performed an unbiased chemical drug screening by evaluating the single agent activity of a collection of 2,480 oncology-focused, approved and investigational drugs (NCATS Mechanism Interrogation Plates, MIPE v5.0) against a panel of seven AML cell lines. These included four MECOM-r cell-lines (AML-191, AML-194, UCSD-AML1 and HNT-34) and three non-MECOM-r AMLs (MV4-11, OCI-AML3 and SET-2). Exploiting the mechanistic redundancy built in the library, we identified target-level sensitivities in MECOM-r AML cells and relative activity as compared to other AML subtypes.
A collection of 2480 mechanistically annotated dugs (MIPE v5.0) was used to screen four 3q26.2 rearranged AML cell lines and three non-3q26.2 rearranged AML cell lines. This library purposely exploits redundancy by including multiple inhibitors of key onco-targets, while simultaneously encompassing mechanistic diversity, targeting more than 800 distinct mechanisms of action. Briefly, cells were seeded in 5 uL of growth media using a Multidrop Combi dispenser into 1536 well white polystyrene tissue culture treated plates (Corning) at a density of 500cells/well. For each cell-line, for each of the 2480 drugs in MIPE v5.0 library, an 11-point dose curve was generated via a 1536 pin-tool. Plates were incubated for 48 hr at standard incubator conditions, covered by a stainless steel gasketed lid to prevent evaporation. Cell viability was determined by luminescence based, Cell Titer Glo assay (Promega). In detail, 3 uL of Cell Titer Glo were added to each well and plates were incubated at room temperature for 15 min with a stainless-steel lid in place. Luminescence readings were taken using a Viewlux (PerkinElmer) with a 2 s exposure time per plate. Compound dose-response curves were normalized to DMSO and empty well controls on each plate. Quantitative drug activity data from dose-response curves was determined utilizing area Under the Curve (AUC) and Z-transformed AUC (Z-AUC, a mean-centering transformation applied to each individual cell-line screened).
A general note: Cellular ATP, detected with luciferase, serves as a proxy for viable cell number.
Turning to `Clc1ccccc1C(c1ccccc1)(c1ccccc1)n1cccn1`, the Potency entry was “inactive”.

As for `C[C@]12CC[C@H]3[C@@H](CC[C@@]45O[C@@H]4C(O)=C(C#N)C[C@]35C)[C@@H]1CC[C@@H]2O`, the Potency entry was “inactive”.

As for `COc1ccc(C(=O)c2c(C)n(CCN3CCOCC3)c3ccccc23)cc1`, the Potency is 1860 nM (active).

For the compound `C[C@]12CCC(=O)C(O)=C1CC[C@@H]1[C@@H]2CC[C@]2(C)C(=O)CC[C@@H]12`, the Potency result is “inactive”.

For `CCc1c(C(=O)C(N)=O)c2c(OCC(=O)O)cccc2n1Cc1ccccc1`, the Potency result is “inactive”.

With `COC1=C[C@@H]2[C@@H]3Cc4ccc(OC)c(O)c4[C@]2(CCN3C)CC1=O`, the Potency entry was “inactive”.

With `Cc1[nH]nc2ccc(-c3cncc(OC[C@@H](N)Cc4c[nH]c5ccccc45)c3)cc12`, the Potency is 468 nM (active).

Take `C/C(=C\c1csc(C)n1)[C@@H]1C[C@@H]2O[C@@H]2CCC[C@H](C)[C@H](O)[C@@H](C)C(=O)C(C)(C)[C@@H](O)CC(=O)O1`: the Potency was 18.6 nM (active).

Regarding `COc1cccc2c1C(=O)c1c(O)c3c(c(O)c1C2=O)C[C@@](O)(C(=O)CO)CC3OC1CC(N2CCOC(OC)C2)C(O)C(C)O1` (stereo not given in full), the Potency is 4.7 nM (active).

Take `CCOC(=O)Nc1ccc(NCc2ccc(F)cc2)cc1N`: the Potency entry is “inactive”.

In the case of `C/C=C(/C)C(=O)O[C@H]1C(C)=C2[C@H]([C@@H]1OC(=O)CCCCCCC)[C@@](C)(OC(C)=O)C[C@H](OC(=O)CCC)[C@@]1(O)[C@H]2OC(=O)[C@@]1(C)O`, the Potency is 132 nM (active).

With `C=C1C[C@@H]2[C@H](CC[C@]3(C)C(=O)CC[C@@H]23)[C@@]2(C)C=CC(=O)C=C12`, the Potency entry was “inactive”.

Turning to `C[C@]12CC[C@H]3[C@@H](CCC4=CC(=O)CC[C@@]43C)[C@H]1CC[C@H]2OC(=O)CCC1CCCC1`, the Potency result was “inactive”.

On to `CC(C)(O)C(=O)Nc1ccc([N+](=O)[O-])c(C(F)(F)F)c1`, for which the Potency result is “inactive”.

With `COc1cc(C)[nH]c(=O)c1CNC(=O)c1c(C)n([C@H](C)C2CCN(CC(F)(F)F)CC2)c2ccccc12`, the Potency result was “inactive”.

As to `CC[C@@]1(O)C(=O)OCc2c1cc1n(c2=O)Cc2cc3ccccc3nc2-1`, the Potency is 10.5 nM (active).

Take `CCCCCC[C@H]1C(=O)O[C@H](C)[C@H](NC(=O)c2cccc(NC=O)c2O)C(=O)O[C@@H](C)[C@@H]1OC(=O)CC(C)C`: the Potency entry was “inactive”.

With `Cc1c(N)nc([C@H](CC(N)=O)NC[C@@H](N)C(N)=O)nc1C(=O)N[C@H](C(=O)N[C@@H](C)[C@H](O)[C@@H](C)C(=O)N[C@@H](C(=O)NCCc1nc(-c2nc(C(=O)NCCC[S+](C)C)cs2)cs1)[C@@H](C)O)C(O[C@H]1O[C@H](CO)[C@H](O)[C@@H](O)[C@H]1O[C@H]1O[C@H](CO)[C@@H](O)[C@H](OC(N)=O)[C@@H]1O)c1cnc[nH]1` (stereo not given in full), the Potency entry was “inactive”.

On to `C[C@@H]1O[C@@H](O[C@H]2C[C@@H](O)[C@]3(CO)[C@H]4[C@H](O)C[C@]5(C)[C@@H](C6=CC(=O)OC6)CC[C@]5(O)[C@@H]4CC[C@]3(O)C2)[C@H](O)[C@H](O)[C@H]1O`, for which the Potency was 83.3 nM (active).

In the case of `O=C(O)c1nn(Cc2ccc(Cl)cc2Cl)c2ccccc12`, the Potency result was “inactive”.

Consider `CC1(C)CC[C@]2(NC(=O)C(C)(F)F)CC[C@]3(C)[C@H](C(=O)C=C4[C@@]5(C)C=C(C#N)C(=O)C(C)(C)[C@@H]5CC[C@]43C)[C@@H]2C1`, for which the Potency is 1320 nM (active).

Take `O=P1(N(CCCl)CCCl)NCCCO1` (stereo not given): the Potency entry is “inactive”.

In the case of `CC(=O)c1c(O)c(C)c(O)c(Cc2c(O)c3c(c(C(=O)/C=C/c4ccccc4)c2O)OC(C)(C)C=C3)c1O`, the Potency was 4170 nM (active).

As for `Cc1cccc(C)c1NC(=O)CN1CCCC1=O`, the Potency result is “inactive”.

With `COC(=O)[C@@]12OC[C@]34[C@H]([C@@H](O)[C@@H]1O)[C@@]1(C)CC(=O)C(O)=C(C)[C@@H]1C[C@H]3OC(=O)[C@H](OC(=O)/C=C(\C)C(C)C)[C@@H]24`, the Potency was 3.3 nM (active).

As to `C[C@@H]1CC[C@@]2(OC1)O[C@H]1C[C@H]3[C@@H]4CC=C5C[C@@H](O[C@@H]6O[C@H](CO)[C@@H](O[C@@H]7O[C@@H](C)[C@H](O)[C@@H](O)[C@H]7O)[C@H](O)[C@H]6O[C@@H]6O[C@@H](C)[C@H](O)[C@@H](O)[C@H]6O)CC[C@]5(C)[C@H]4CC[C@]3(C)[C@H]1[C@@H]2C`, the Potency is 8330 nM (active).

Take `CC(C)(O)/C=C\C(=O)[C@](C)(O)[C@H]1[C@H](O)C[C@]2(C)[C@@H]3CC=C4[C@@H](C=C(O)C(=O)C4(C)C)[C@]3(C)C(=O)C[C@@]12C`: the Potency was 148 nM (active).

In the case of `NCC1(CC(=O)O)CCCCC1`, the Potency result is “inactive”.

On to `CC(C)(NC(=O)O[C@@H]1CN2CCC1CC2)c1csc(-c2ccc(F)cc2)n1`, for which the Potency result is “inactive”.

Consider `CC(=O)Nc1ccc(OC[C@](C)(O)C(=O)Nc2ccc([N+](=O)[O-])c(C(F)(F)F)c2)cc1`, for which the Potency entry is “inactive”.

As for `COCC1(CO)C(=O)C2CCN1CC2` (stereo not given), the Potency is 5250 nM (active).

`COC[C@H]1OC(=O)c2coc3c2[C@@]1(C)C1=C(C3=O)C2CCC(=O)[C@@]2(C)C[C@H]1OC(C)=O` (stereo not given in full): the Potency is 5900 nM (active).

`CN1C(=O)COc2c(C(=O)NC3CN4CCC3CC4)cc(Cl)cc21` (stereo not given): the Potency result was “inactive”.

Turning to `O=C(O)C(=O)c1cn(Cc2ccccc2)c2ccc(-c3ccc(OC(F)(F)F)cc3)cc12`, the Potency result was “inactive”.

As for `C/C(O)=C(\C#N)C(=O)Nc1cc(Br)ccc1Br`, the Potency result is “inactive”.

As for `Cc1sc2c(c1C)C(c1ccc(Cl)cc1)=N[C@@H](CC(=O)OC(C)(C)C)c1nnc(C)n1-2`, the Potency is 742 nM (active).

`O=C(O)CCCc1ccc(N(CCCl)CCCl)cc1`: the Potency was 2950 nM (active).

With `CN(C)c1cc2c(cc1Sc1nc3c(N)nccc3n1CCNCC(C)(C)C)OCO2`, the Potency was 1320 nM (active).

Consider `C[C@]12CC[C@@H]3[C@@H](CCC4=CC(=O)CC[C@@H]43)[C@@H]1CC[C@@H]2OC(=O)CCc1ccccc1`, for which the Potency entry was “inactive”.

As for `O=C(NCC1CCOCC1)c1cnc(Nc2ccc(Cl)cc2Cl)nc1C(F)(F)F`, the Potency entry is “inactive”.
